# Reference: ChEMBL document CHEMBL1961873, “Compounds: GSK PKIS; Assays: Nanosyn kinase panel” (2012)
# How the values were obtained:
# [1] = biological target: T1, Inhibitor of nuclear factor kappa-B kinase subunit epsilon (Homo sapiens) (UniProt Q14164); conditions: at 1 µM;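 also: reported values are averaged percent inhibition figures against human IKKε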
# T1 sequence (whole entry): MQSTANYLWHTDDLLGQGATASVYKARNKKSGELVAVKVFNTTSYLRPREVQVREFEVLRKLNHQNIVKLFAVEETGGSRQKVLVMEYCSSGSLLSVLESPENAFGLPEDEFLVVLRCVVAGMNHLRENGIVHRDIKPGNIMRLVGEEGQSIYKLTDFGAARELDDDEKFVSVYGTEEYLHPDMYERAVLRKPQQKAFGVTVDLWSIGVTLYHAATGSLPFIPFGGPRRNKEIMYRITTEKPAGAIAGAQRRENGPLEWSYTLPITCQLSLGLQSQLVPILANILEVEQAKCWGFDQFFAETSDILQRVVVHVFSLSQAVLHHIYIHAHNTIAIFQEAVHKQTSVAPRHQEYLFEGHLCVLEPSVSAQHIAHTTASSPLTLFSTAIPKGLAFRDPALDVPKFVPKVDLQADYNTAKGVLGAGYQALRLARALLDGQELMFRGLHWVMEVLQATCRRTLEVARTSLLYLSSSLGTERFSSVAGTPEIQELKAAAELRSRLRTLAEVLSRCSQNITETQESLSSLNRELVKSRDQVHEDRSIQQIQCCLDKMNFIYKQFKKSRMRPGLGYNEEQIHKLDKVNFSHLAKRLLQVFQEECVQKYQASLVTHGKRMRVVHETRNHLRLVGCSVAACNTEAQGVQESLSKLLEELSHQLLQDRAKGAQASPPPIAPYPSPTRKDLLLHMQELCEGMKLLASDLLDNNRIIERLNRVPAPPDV
# [2] = biological target: T2, Serine/threonine-protein kinase Nek1 (Homo sapiens) (UniProt Q96PY6); conditions: at 0.1 µM
# T2 sequence (whole entry): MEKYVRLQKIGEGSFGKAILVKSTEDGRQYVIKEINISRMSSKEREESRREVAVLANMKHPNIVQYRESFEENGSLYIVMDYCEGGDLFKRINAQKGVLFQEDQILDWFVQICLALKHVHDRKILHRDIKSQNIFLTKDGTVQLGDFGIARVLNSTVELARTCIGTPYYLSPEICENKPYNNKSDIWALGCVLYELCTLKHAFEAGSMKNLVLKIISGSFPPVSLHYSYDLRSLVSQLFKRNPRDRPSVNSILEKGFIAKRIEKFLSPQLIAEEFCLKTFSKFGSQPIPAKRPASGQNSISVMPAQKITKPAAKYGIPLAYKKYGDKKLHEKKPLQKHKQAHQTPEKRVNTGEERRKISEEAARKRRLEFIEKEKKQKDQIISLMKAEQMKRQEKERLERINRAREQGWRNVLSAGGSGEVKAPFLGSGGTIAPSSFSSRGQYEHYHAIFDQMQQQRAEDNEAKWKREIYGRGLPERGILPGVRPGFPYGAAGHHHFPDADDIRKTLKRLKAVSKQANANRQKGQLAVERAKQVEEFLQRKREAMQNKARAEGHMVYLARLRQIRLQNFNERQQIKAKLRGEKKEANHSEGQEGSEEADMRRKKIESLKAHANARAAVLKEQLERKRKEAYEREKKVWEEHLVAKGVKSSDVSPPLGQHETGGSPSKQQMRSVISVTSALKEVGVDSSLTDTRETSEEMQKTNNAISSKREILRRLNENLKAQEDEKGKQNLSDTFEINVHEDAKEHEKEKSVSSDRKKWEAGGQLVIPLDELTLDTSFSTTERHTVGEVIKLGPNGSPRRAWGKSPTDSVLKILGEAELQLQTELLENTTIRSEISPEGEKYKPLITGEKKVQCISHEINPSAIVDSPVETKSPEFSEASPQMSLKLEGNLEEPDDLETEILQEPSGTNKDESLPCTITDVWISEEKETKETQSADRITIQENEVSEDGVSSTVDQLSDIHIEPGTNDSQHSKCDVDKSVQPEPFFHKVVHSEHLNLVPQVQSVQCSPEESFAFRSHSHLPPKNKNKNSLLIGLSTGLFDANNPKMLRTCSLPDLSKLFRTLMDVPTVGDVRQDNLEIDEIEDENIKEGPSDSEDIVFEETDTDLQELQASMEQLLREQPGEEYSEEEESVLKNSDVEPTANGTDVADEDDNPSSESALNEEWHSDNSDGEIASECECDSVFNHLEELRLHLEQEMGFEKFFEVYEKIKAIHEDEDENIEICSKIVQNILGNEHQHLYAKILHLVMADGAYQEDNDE
# [3] = biological target: T2, Serine/threonine-protein kinase Nek1 (Homo sapiens); conditions: at 1 µM
# [4] = biological target: T3, Serine/threonine-protein kinase Nek2 (Homo sapiens) (UniProt P51955); conditions: at 0.1 µM
# T3 sequence (whole entry): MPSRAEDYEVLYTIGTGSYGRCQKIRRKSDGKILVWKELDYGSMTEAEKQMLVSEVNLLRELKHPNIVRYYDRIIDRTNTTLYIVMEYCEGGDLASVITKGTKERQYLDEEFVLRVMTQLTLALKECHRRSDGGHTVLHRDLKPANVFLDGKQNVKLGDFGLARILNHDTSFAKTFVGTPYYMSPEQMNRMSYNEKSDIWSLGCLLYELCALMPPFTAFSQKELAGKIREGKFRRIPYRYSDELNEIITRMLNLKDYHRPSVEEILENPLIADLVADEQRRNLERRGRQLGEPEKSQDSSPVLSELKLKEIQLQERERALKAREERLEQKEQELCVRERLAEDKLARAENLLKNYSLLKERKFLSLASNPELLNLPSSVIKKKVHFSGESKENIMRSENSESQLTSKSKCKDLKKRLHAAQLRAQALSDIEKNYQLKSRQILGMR
# [5] = biological target: T3, Serine/threonine-protein kinase Nek2 (Homo sapiens); conditions: at 1 µM
# [6] = biological target: Serine/threonine-protein kinase Nek6 (Homo sapiens) (UniProt Q9HC98); conditions: at 0.1 µM
# [7] = biological target: Serine/threonine-protein kinase Nek6 (Homo sapiens) (UniProt Q9HC98); conditions: at 1 µM
# [8] = biological target: Serine/threonine-protein kinase Nek7 (Homo sapiens) (UniProt Q8TDX7); conditions: at 0.1 µM
# [9] = biological target: Serine/threonine-protein kinase Nek7 (Homo sapiens) (UniProt Q8TDX7); conditions: at 1 µM
# [10] = biological target: T4, Serine/threonine-protein kinase Nek9 (Homo sapiens) (UniProt Q8TD19); conditions: at 0.1 µM
# T4 sequence (whole entry): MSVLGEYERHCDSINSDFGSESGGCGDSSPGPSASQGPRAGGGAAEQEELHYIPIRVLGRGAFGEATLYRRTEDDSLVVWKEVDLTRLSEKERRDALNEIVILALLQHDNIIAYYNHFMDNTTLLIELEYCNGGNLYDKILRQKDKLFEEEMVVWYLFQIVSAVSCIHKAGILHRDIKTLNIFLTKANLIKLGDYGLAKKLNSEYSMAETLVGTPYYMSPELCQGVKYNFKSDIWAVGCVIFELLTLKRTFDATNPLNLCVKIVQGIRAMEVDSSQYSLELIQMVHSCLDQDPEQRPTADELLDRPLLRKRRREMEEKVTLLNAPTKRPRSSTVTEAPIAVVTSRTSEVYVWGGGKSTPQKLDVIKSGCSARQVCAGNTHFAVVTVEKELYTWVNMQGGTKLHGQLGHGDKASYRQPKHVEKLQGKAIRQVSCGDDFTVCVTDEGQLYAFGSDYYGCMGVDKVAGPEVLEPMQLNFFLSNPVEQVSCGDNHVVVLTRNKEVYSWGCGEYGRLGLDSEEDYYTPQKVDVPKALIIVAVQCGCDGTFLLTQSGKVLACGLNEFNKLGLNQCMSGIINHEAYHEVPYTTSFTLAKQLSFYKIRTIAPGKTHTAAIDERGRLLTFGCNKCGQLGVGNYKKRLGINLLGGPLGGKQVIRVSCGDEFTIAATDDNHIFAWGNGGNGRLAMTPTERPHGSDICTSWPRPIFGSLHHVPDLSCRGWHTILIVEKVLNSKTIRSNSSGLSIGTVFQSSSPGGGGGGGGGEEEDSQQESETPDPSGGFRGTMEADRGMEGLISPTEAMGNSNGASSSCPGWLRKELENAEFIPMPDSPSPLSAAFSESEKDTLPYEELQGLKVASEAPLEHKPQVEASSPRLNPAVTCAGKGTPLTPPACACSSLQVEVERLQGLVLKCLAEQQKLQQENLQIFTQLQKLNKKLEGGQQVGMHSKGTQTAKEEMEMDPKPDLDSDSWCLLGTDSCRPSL
# [11] = biological target: T4, Serine/threonine-protein kinase Nek9 (Homo sapiens); conditions: at 1 µM
# [12] = biological target: Serine/threonine-protein kinase PLK1 (Homo sapiens) (UniProt P53350); conditions: at 0.1 µM
# [13] = biological target: Serine/threonine-protein kinase PLK1 (Homo sapiens) (UniProt P53350); conditions: at 1 µM
# [14] = biological target: T5, Dual specificity protein kinase TTK (Homo sapiens) (UniProt P33981); conditions: at 0.1 µM
# T5 sequence (whole entry): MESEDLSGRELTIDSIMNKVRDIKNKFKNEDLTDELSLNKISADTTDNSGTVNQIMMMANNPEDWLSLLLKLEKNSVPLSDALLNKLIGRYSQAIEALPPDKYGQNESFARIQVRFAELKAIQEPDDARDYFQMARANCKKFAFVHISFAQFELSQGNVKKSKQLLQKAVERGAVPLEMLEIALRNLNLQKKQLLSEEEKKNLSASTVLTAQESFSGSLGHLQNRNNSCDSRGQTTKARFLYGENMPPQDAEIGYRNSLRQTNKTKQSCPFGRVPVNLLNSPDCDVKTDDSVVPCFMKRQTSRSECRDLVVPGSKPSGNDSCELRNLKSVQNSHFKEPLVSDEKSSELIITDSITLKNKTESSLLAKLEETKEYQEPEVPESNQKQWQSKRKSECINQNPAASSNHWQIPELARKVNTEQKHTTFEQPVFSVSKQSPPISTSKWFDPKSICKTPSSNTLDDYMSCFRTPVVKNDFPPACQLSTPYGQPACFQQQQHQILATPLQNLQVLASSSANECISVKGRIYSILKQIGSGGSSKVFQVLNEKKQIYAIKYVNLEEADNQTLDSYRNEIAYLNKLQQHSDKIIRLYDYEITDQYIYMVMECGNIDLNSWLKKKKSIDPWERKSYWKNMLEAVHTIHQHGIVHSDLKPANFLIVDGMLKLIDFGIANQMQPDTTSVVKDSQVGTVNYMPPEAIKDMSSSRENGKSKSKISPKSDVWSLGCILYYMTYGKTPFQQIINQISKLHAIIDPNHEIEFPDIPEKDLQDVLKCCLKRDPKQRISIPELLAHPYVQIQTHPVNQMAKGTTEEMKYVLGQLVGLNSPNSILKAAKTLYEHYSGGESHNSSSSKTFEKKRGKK
# [15] = system: T6, Receptor-type tyrosine-protein kinase FLT3 (Homo sapiens), P36888 [D835Y]; conditions: at 1 µM
# T6 sequence (whole entry): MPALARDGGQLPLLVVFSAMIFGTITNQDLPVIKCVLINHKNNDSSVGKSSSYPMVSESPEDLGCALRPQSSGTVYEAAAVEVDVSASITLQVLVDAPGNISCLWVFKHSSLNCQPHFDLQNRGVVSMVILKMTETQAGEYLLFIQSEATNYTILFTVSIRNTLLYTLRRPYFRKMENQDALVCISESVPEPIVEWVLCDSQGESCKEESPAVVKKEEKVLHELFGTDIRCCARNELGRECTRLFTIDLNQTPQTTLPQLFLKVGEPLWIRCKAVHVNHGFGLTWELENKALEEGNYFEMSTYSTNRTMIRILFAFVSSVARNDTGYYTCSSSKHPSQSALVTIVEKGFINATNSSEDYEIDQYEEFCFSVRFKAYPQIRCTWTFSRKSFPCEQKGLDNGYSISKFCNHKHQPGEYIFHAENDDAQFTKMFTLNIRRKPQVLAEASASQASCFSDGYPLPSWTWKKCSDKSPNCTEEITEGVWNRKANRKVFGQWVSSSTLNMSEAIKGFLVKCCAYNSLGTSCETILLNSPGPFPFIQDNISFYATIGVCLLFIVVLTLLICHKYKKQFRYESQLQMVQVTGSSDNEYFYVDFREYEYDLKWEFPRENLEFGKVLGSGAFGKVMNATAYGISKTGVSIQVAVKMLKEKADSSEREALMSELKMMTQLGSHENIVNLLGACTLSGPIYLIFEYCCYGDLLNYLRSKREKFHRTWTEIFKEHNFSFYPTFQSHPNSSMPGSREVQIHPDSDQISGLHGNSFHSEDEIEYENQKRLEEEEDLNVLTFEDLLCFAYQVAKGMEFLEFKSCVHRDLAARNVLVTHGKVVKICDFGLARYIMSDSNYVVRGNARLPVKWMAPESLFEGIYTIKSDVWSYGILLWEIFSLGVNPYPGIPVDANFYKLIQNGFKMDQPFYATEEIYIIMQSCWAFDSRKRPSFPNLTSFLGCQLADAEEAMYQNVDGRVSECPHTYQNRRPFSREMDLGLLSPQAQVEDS
# [16] = biological target: Vascular endothelial growth factor receptor 3 (Homo sapiens) (UniProt P35916); conditions: at 0.1 µM
# [17] = biological target: Vascular endothelial growth factor receptor 3 (Homo sapiens) (UniProt P35916); conditions: at 1 µM
# [18] = biological target: Macrophage colony-stimulating factor 1 receptor (Homo sapiens) (UniProt P07333); conditions: at 0.1 µM
# [19] = biological target: Macrophage colony-stimulating factor 1 receptor (Homo sapiens) (UniProt P07333); conditions: at 1 µM
# [20] = biological target: Tyrosine-protein kinase Fyn (Homo sapiens) (UniProt P06241); conditions: at 0.1 µM
# Tyrosine-protein kinase Fyn (Homo sapiens), sequence (P06241 2-537 limits assumed): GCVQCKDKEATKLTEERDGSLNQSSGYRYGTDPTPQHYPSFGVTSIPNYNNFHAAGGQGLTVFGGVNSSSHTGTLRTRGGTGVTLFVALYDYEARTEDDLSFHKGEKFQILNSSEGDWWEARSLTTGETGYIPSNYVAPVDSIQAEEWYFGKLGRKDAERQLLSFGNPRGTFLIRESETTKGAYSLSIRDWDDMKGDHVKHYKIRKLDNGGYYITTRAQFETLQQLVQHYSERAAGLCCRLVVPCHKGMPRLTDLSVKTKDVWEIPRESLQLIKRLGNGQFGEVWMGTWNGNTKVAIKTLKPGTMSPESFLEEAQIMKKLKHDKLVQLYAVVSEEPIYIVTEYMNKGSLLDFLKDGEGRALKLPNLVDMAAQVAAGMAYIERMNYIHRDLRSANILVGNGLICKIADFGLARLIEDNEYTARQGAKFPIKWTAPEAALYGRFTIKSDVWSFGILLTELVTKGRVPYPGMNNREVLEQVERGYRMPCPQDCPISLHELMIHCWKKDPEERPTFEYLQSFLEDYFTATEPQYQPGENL
# Macrophage colony-stimulating factor 1 receptor (Homo sapiens), sequence (P07333 whole entry): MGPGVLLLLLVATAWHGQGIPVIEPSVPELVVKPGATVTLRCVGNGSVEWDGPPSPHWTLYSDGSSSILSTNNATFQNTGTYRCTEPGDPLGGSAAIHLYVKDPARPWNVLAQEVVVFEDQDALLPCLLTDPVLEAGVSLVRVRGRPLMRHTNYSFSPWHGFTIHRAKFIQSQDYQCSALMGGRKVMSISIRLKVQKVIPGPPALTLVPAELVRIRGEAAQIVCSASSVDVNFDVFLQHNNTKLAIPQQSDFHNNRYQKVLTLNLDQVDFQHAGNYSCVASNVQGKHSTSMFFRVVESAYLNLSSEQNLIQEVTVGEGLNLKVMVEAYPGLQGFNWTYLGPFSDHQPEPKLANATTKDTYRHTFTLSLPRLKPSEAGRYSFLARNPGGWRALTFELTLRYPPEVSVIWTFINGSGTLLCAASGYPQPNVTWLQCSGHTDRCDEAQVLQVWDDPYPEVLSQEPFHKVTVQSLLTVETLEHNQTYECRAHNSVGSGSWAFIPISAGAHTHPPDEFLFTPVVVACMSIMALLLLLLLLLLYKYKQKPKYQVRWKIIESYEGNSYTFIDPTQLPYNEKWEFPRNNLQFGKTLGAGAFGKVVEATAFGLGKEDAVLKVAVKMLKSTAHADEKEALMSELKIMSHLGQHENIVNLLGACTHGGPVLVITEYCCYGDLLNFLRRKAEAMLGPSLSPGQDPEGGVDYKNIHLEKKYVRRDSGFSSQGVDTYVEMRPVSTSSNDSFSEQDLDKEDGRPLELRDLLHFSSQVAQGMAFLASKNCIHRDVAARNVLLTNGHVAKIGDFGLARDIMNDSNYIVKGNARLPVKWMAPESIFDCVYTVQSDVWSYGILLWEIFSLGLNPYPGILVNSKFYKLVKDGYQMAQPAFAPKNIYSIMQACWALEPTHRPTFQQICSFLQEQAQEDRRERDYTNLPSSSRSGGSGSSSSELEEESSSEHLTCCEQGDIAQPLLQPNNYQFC
# Serine/threonine-protein kinase PLK1 (Homo sapiens), sequence (P53350 whole entry): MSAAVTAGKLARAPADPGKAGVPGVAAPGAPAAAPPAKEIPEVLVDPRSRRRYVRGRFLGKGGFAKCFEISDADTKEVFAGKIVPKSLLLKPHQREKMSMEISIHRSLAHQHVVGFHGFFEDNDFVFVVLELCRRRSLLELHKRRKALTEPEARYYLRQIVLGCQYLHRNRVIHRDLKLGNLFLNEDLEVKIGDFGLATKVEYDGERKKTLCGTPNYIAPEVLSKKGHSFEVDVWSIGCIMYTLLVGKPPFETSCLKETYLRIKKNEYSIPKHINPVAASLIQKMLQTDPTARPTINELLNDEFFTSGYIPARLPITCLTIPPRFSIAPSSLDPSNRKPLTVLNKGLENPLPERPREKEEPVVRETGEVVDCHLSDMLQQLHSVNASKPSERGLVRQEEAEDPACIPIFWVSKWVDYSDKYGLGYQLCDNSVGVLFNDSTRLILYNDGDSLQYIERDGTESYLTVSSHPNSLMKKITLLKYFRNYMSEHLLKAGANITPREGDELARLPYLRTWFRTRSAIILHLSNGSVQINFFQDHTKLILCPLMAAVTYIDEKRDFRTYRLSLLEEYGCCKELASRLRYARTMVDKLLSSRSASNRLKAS
# Serine/threonine-protein kinase Nek6 (Homo sapiens), sequence (Q9HC98 whole entry): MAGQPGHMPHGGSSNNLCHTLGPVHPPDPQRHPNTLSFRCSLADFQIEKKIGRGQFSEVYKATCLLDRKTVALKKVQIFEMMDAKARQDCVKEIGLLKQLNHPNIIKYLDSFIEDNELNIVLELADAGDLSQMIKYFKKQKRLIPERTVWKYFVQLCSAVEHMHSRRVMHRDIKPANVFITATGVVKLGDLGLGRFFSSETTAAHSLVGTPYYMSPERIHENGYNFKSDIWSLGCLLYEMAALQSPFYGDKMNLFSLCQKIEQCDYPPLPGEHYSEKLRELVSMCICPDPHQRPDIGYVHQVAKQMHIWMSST
# Vascular endothelial growth factor receptor 3 (Homo sapiens), sequence (P35916 whole entry): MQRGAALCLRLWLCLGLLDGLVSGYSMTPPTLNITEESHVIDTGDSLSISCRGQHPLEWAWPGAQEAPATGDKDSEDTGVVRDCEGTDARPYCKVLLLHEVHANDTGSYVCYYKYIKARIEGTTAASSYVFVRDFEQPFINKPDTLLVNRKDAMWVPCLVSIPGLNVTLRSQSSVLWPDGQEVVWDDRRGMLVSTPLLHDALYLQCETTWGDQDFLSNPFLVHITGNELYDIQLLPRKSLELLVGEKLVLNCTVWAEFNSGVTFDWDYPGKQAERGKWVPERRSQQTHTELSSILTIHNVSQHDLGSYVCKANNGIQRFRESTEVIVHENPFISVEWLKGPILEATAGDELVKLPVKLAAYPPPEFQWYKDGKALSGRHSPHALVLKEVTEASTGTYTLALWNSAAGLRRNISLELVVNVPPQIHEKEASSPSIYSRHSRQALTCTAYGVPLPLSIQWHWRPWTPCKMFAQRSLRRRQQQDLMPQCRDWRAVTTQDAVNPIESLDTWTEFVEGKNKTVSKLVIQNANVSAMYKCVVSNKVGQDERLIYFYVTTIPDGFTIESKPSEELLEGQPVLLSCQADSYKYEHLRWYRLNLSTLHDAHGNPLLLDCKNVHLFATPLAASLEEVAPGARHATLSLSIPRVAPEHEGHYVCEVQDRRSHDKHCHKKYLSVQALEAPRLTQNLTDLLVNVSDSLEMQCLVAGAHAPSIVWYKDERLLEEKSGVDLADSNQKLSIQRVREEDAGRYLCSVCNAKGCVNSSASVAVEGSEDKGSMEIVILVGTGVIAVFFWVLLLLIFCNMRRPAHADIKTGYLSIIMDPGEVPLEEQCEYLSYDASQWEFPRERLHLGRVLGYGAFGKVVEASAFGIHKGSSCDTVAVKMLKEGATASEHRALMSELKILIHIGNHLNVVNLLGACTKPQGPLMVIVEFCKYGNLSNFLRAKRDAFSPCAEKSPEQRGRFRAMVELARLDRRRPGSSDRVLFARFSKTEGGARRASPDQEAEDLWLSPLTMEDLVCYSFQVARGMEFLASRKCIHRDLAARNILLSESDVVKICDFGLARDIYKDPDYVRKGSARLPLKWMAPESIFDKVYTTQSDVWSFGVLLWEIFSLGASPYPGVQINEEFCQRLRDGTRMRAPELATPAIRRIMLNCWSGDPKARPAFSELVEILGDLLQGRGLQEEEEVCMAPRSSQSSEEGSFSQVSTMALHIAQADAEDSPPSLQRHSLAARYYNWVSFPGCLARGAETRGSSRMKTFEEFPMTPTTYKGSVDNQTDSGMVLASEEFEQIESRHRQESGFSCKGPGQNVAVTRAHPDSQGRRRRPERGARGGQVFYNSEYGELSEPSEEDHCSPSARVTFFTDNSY
# Serine/threonine-protein kinase Nek7 (Homo sapiens), sequence (Q8TDX7 whole entry, looked up): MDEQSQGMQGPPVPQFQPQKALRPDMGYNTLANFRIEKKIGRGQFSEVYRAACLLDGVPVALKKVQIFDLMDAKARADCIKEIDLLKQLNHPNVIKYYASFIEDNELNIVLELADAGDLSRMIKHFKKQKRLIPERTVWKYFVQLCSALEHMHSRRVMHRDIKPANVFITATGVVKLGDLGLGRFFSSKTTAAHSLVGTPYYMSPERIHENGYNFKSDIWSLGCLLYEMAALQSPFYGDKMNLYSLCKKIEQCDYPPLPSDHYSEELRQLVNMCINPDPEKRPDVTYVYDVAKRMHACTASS
SMILES,inhibition [1] [%],inhibition [2] [%],inhibition [3] [%],inhibition [4] [%],inhibition [5] [%],inhibition [6] [%],inhibition [7] [%],inhibition [8] [%],inhibition [9] [%],inhibition [10] [%],inhibition [11] [%],inhibition [12] [%],inhibition [13] [%],inhibition [14] [%],inhibition [15] [%],inhibition [16] [%],inhibition [17] [%],inhibition [18] [%],inhibition [19] [%],inhibition [20] [%]
CN(C)C(=O)O[C@@H]1CN[C@@H](C#Cc2cc3ncnc(Nc4ccc(OCc5cccc(F)c5)c(Cl)c4)c3s2)C1,-2.71,1.22,0.34,2,2.88,0.28,-0.53,3.24,2.3,0.42,5.37,4.55,3.19,1.31,-2.2,-0.2,0.49,-1.87,2.32,1.01
CCCN1CCCC(c2ccc(Nc3nc(Nc4cc(F)ccc4C(N)=O)c4cc[nH]c4n3)c(OC)c2)C1 (stereo not given),8.28,3.63,21.6,6.55,11.1,1.92,3.03,6.42,7.03,9.57,12.8,13.3,48.1,75.9,43.4,-0.55,4.1,34.6,78.6,3.45
